# Reference: article PMC11006913
# Changes are numbered by the printed parent chain.
# Columns and labels:
# Assay in all cases: PBM; 200 nM protein, PBS
# Details in all cases: dsDNA, one strand shown
# [1] = molecular target: HOXC9 (Homo sapiens, UniProt P31274 178-260, K195R)
# [2] = molecular target: HOXC9 (Homo sapiens, UniProt P31274 178-260)
# [3] = molecular target: HOXC9 (Homo sapiens, UniProt P31274 178-260, R193K)
# [4] = molecular target: HOXC9 (Homo sapiens, UniProt P31274 178-260, R222W)
# Sequence of HOXC9 (Homo sapiens, UniProt P31274 178-260, R222W) (P31274 178-260 R222W): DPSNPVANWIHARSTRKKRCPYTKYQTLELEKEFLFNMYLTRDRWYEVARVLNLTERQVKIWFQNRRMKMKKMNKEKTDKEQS
# [5] = molecular target: T1, VENTX (Homo sapiens, UniProt O95231 78-163)
# T1 sequence: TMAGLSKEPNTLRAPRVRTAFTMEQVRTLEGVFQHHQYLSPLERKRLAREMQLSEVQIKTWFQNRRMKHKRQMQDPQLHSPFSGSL
# [6] = molecular target: HOXA2 (Homo sapiens, UniProt O43364 129-215, R185T)
# Sequence of HOXA2 (Homo sapiens, UniProt O43364 129-215, R185T) (O43364 129-215 R185T): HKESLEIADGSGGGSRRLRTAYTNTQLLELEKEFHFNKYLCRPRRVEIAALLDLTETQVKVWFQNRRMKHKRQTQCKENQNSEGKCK
# [7] = molecular target: HOXA2 (Homo sapiens, UniProt O43364 129-215)
# Sequence of HOXA2 (Homo sapiens, UniProt O43364 129-215) (O43364 129-215): as the sequence (O43364 129-215 R185T) above, with T57R counted along it
# [8] = molecular target: T2, VENTX (Homo sapiens, UniProt O95231 78-163, Y115F)
# T2 sequence: T1 sequence with Y38F
# [9] = molecular target: T3, SIX6 (Homo sapiens, UniProt O95475 114-200, L143V)
# T3 sequence: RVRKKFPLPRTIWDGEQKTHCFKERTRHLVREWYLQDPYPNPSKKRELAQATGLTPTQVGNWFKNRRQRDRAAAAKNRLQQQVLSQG
# [10] = molecular target: HOXA7 (Homo sapiens, UniProt P31268 116-202)
# Sequence of HOXA7 (Homo sapiens, UniProt P31268 116-202) (P31268 116-202): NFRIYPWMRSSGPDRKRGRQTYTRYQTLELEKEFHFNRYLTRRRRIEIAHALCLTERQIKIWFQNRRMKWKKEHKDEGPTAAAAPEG
# [11] = molecular target: MSX2 (Homo sapiens, UniProt P35548 130-214, R199I)
# Sequence of MSX2 (Homo sapiens, UniProt P35548 130-214, R199I) (P35548 130-214 R199I): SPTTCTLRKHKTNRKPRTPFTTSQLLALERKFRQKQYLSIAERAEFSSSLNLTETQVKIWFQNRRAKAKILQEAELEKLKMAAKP
# [12] = molecular target: MSX2 (Homo sapiens, UniProt P35548 130-214)
# Sequence of MSX2 (Homo sapiens, UniProt P35548 130-214) (P35548 130-214): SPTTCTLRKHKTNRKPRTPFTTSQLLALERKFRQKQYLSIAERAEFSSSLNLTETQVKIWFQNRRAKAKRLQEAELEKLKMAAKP
# [13] = molecular target: MSX2 (Homo sapiens, UniProt P35548 130-214, F161Y)
# Sequence of MSX2 (Homo sapiens, UniProt P35548 130-214, F161Y) (P35548 130-214 F161Y): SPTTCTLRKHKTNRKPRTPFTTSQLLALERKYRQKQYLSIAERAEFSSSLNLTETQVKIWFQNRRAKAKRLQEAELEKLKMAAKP
# [14] = molecular target: HOXA7 (Homo sapiens, UniProt P31268 116-202, W177C)
# Sequence of HOXA7 (Homo sapiens, UniProt P31268 116-202, W177C) (P31268 116-202 W177C): as the sequence (P31268 116-202) above, with W62C counted along it
# [15] = molecular target: ALX1 (Homo sapiens, UniProt Q15699 118-204, L144V)
# Sequence of ALX1 (Homo sapiens, UniProt Q15699 118-204, L144V) (Q15699 118-204 L144V): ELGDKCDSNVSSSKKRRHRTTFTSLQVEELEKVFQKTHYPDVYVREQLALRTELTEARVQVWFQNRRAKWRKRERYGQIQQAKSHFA
# [16] = molecular target: ALX1 (Homo sapiens, UniProt Q15699 118-204, L144R)
# Sequence of ALX1 (Homo sapiens, UniProt Q15699 118-204, L144R) (Q15699 118-204 L144R): as the sequence (Q15699 118-204 L144V) above, with V27R counted along it
# [17] = molecular target: NKX3-2 (Homo sapiens, UniProt P78367 192-278, P234S)
# Sequence of NKX3-2 (Homo sapiens, UniProt P78367 192-278, P234S) (P78367 192-278 P234S): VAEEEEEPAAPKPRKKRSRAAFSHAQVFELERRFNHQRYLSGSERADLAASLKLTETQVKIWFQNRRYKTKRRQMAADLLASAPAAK
# [18] = molecular target: ALX1 (Homo sapiens, UniProt Q15699 118-204)
# Sequence of ALX1 (Homo sapiens, UniProt Q15699 118-204) (Q15699 118-204): as the sequence (Q15699 118-204 L144V) above, with V27L counted along it
# [19] = molecular target: NKX3-2 (Homo sapiens, UniProt P78367 192-278)
# Sequence of NKX3-2 (Homo sapiens, UniProt P78367 192-278) (P78367 192-278): as the sequence (P78367 192-278 P234S) above, with S43P counted along it
# [20] = molecular target: HOXD13 (Homo sapiens, UniProt P35453 263-343, T313R)
# Sequence of HOXD13 (Homo sapiens, UniProt P35453 263-343, T313R) (P35453 263-343 T313R): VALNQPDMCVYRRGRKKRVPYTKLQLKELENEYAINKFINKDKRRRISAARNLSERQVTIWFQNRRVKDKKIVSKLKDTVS
# [21] = molecular target: HOXD13 (Homo sapiens, UniProt P35453 263-343)
# Sequence of HOXD13 (Homo sapiens, UniProt P35453 263-343) (P35453 263-343): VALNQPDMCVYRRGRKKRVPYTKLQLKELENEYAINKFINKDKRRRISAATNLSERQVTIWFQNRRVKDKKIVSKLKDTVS
# [22] = molecular target: VAX1 (Homo sapiens, UniProt Q5SQQ9 86-172)
# Sequence of VAX1 (Homo sapiens, UniProt Q5SQQ9 86-172) (Q5SQQ9 86-172): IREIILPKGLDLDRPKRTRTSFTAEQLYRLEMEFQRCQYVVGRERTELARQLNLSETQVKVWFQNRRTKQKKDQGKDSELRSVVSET
# [23] = molecular target: HOXD13 (Homo sapiens, UniProt P35453 263-343, T313A)
# Sequence of HOXD13 (Homo sapiens, UniProt P35453 263-343, T313A) (P35453 263-343 T313A): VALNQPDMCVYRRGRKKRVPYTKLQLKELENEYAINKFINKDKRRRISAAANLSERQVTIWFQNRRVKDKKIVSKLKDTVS
# [24] = molecular target: VAX1 (Homo sapiens, UniProt Q5SQQ9 86-172, T142I)
# Sequence of VAX1 (Homo sapiens, UniProt Q5SQQ9 86-172, T142I) (Q5SQQ9 86-172 T142I): as the sequence (Q5SQQ9 86-172) above, with T57I counted along it
# [25] = molecular target: VAX1 (Homo sapiens, UniProt Q5SQQ9 86-172, K157R)
# Sequence of VAX1 (Homo sapiens, UniProt Q5SQQ9 86-172, K157R) (Q5SQQ9 86-172 K157R): as the sequence (Q5SQQ9 86-172) above, with K72R counted along it
# Sequence of HOXC9 (Homo sapiens, UniProt P31274 178-260, K195R) (P31274 178-260 K195R): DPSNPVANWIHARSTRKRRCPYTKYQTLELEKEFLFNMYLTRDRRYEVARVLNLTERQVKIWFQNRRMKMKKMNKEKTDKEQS
# Sequence of HOXC9 (Homo sapiens, UniProt P31274 178-260) (P31274 178-260): as the sequence (P31274 178-260 R222W) above, with W45R counted along it
# Sequence of HOXC9 (Homo sapiens, UniProt P31274 178-260, R193K) (P31274 178-260 R193K): as the sequence (P31274 178-260 R222W) above, with R16K, W45R counted along it
sequence,measurement,setting,value
AGGGGGTG,binding signal,[1],"9.33 upbm affinity estimate (log intensity, higher = more binding, comparable within an allelic series)"
same,binding signal,[2],"9.51 upbm affinity estimate (log intensity, higher = more binding, comparable within an allelic series)"
same,binding signal,[3],"9.39 upbm affinity estimate (log intensity, higher = more binding, comparable within an allelic series)"
same,binding signal,[4],"9.42 upbm affinity estimate (log intensity, higher = more binding, comparable within an allelic series)"
AACCAAAT,binding signal,[5],"10 upbm affinity estimate (log intensity, higher = more binding, comparable within an allelic series)"
same,binding signal,[6],"9.12 upbm affinity estimate (log intensity, higher = more binding, comparable within an allelic series)"
same,binding signal,[7],"9.13 upbm affinity estimate (log intensity, higher = more binding, comparable within an allelic series)"
AATAACCG,binding signal,[5],"10.1 upbm affinity estimate (log intensity, higher = more binding, comparable within an allelic series)"
CGATAACC,binding signal,[5],"9.81 upbm affinity estimate (log intensity, higher = more binding, comparable within an allelic series)"
GGGCCCCC,binding signal,[1],"9.38 upbm affinity estimate (log intensity, higher = more binding, comparable within an allelic series)"
same,binding signal,[2],"9.62 upbm affinity estimate (log intensity, higher = more binding, comparable within an allelic series)"
same,binding signal,[3],"9.51 upbm affinity estimate (log intensity, higher = more binding, comparable within an allelic series)"
same,binding signal,[4],"9.4 upbm affinity estimate (log intensity, higher = more binding, comparable within an allelic series)"
CCTGCACC,binding signal,[1],"9.28 upbm affinity estimate (log intensity, higher = more binding, comparable within an allelic series)"
same,binding signal,[2],"9.29 upbm affinity estimate (log intensity, higher = more binding, comparable within an allelic series)"
same,binding signal,[3],"9.3 upbm affinity estimate (log intensity, higher = more binding, comparable within an allelic series)"
same,binding signal,[4],"9.7 upbm affinity estimate (log intensity, higher = more binding, comparable within an allelic series)"
AGGCTCCC,binding signal,[1],"9.39 upbm affinity estimate (log intensity, higher = more binding, comparable within an allelic series)"
same,binding signal,[2],"9.56 upbm affinity estimate (log intensity, higher = more binding, comparable within an allelic series)"
same,binding signal,[3],"9.51 upbm affinity estimate (log intensity, higher = more binding, comparable within an allelic series)"
same,binding signal,[4],"9.47 upbm affinity estimate (log intensity, higher = more binding, comparable within an allelic series)"
ATTTAGTC,binding signal,[5],"10.2 upbm affinity estimate (log intensity, higher = more binding, comparable within an allelic series)"
AATTGGAC,binding signal,[5],"10.1 upbm affinity estimate (log intensity, higher = more binding, comparable within an allelic series)"
same,binding signal,[8],"9.62 upbm affinity estimate (log intensity, higher = more binding, comparable within an allelic series)"
ACCGCTTA,binding signal,[5],"10.8 upbm affinity estimate (log intensity, higher = more binding, comparable within an allelic series)"
CACGTTTA,binding signal,[5],"10.1 upbm affinity estimate (log intensity, higher = more binding, comparable within an allelic series)"
GGATATAA,binding signal,[9],"10.5 upbm affinity estimate (log intensity, higher = more binding, comparable within an allelic series)"
TATGAATA,binding signal,[5],"10.3 upbm affinity estimate (log intensity, higher = more binding, comparable within an allelic series)"
ATATTAGA,binding signal,[10],"9.95 upbm affinity estimate (log intensity, higher = more binding, comparable within an allelic series)"
same,binding signal,[11],"11.1 upbm affinity estimate (log intensity, higher = more binding, comparable within an allelic series)"
same,binding signal,[12],"11.8 upbm affinity estimate (log intensity, higher = more binding, comparable within an allelic series)"
same,binding signal,[13],"11.5 upbm affinity estimate (log intensity, higher = more binding, comparable within an allelic series)"
same,binding signal,[14],"8.88 upbm affinity estimate (log intensity, higher = more binding, comparable within an allelic series)"
AGGCCCAG,binding signal,[10],"8.42 upbm affinity estimate (log intensity, higher = more binding, comparable within an allelic series)"
same,binding signal,[14],"8.28 upbm affinity estimate (log intensity, higher = more binding, comparable within an allelic series)"
CGGCGTTC,binding signal,[10],"8.31 upbm affinity estimate (log intensity, higher = more binding, comparable within an allelic series)"
same,binding signal,[15],"6.29 upbm affinity estimate (log intensity, higher = more binding, comparable within an allelic series)"
same,binding signal,[16],"6.24 upbm affinity estimate (log intensity, higher = more binding, comparable within an allelic series)"
same,binding signal,[14],"8.26 upbm affinity estimate (log intensity, higher = more binding, comparable within an allelic series)"
same,binding signal,[17],"10.4 upbm affinity estimate (log intensity, higher = more binding, comparable within an allelic series)"
same,binding signal,[18],"6.31 upbm affinity estimate (log intensity, higher = more binding, comparable within an allelic series)"
same,binding signal,[19],"10.4 upbm affinity estimate (log intensity, higher = more binding, comparable within an allelic series)"
CGGTGTCC,binding signal,[10],"8.41 upbm affinity estimate (log intensity, higher = more binding, comparable within an allelic series)"
same,binding signal,[11],"9.36 upbm affinity estimate (log intensity, higher = more binding, comparable within an allelic series)"
same,binding signal,[12],"9.29 upbm affinity estimate (log intensity, higher = more binding, comparable within an allelic series)"
same,binding signal,[13],"9.3 upbm affinity estimate (log intensity, higher = more binding, comparable within an allelic series)"
same,binding signal,[14],"8.4 upbm affinity estimate (log intensity, higher = more binding, comparable within an allelic series)"
AGGGCGGC,binding signal,[10],"8.44 upbm affinity estimate (log intensity, higher = more binding, comparable within an allelic series)"
same,binding signal,[20],"9.45 upbm affinity estimate (log intensity, higher = more binding, comparable within an allelic series)"
same,binding signal,[21],"9.52 upbm affinity estimate (log intensity, higher = more binding, comparable within an allelic series)"
same,binding signal,[22],"7.1 upbm affinity estimate (log intensity, higher = more binding, comparable within an allelic series)"
same,binding signal,[23],"9.5 upbm affinity estimate (log intensity, higher = more binding, comparable within an allelic series)"
same,binding signal,[24],"6.95 upbm affinity estimate (log intensity, higher = more binding, comparable within an allelic series)"
same,binding signal,[14],"8.27 upbm affinity estimate (log intensity, higher = more binding, comparable within an allelic series)"
same,binding signal,[25],"6.98 upbm affinity estimate (log intensity, higher = more binding, comparable within an allelic series)"
